# High-throughput results deposited in PubChem BioAssay by National Center for Advancing Translational Sciences (NCATS).
# HT1080NT lethal: kills 2HG-producing HT-1080-NT fibrosarcoma cells. 360,000 tested, 1.6% active. Potency, µM (titrated, usually from 46.1 µM), actives largely listed as cytotoxic. HT-1080-NT fibrosarcoma viability, CellTiter-Glo ATP luminescence, 48 h;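 further: NT is the 2HG producing partner of a matched IDH1 knockdown line; nearly all actives have a fitted effect of over 55% in size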
#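 Viability by CellTiter-Glo luminescence after 48 h compound exposure at 37C of HT-1080-NT cells (750/well, RPMI, 5% FBS). % activity scaled between DMSO wells and medium-only wells, then curve-fitted and categorized by curve class.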
# TDP1 cell CPT: growth inhibition of DT40 Tdp1-/-;hTDP1 cells with camptothecin (screen for TDP1 inhibitors). chicken DT40 Tdp1-/-;hTDP1 cells + 20 nM CPT, ATP luminescence, 48 h. Potency, µM (highest dose often 46.2 µM), most hits filed as inhibitors. 420,000 tested, 12% active; further: nearly all actives have a fitted effect of over 55% in size
#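 Chicken DT40 Tdp1-/- cells stably complemented with human TDP1 were seeded at 400 cells/well in medium containing 20 nM camptothecin, exposed to pin-transferred compounds, and grown at 37 °C for at least 48 hr. Viability was read as ATP luminescence.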
# DT40 TDP1 no CPT: qHTS for Inhibitors of human tyrosyl-DNA phosphodiesterase 1 (TDP1): qHTS in cells in absence of CPT. DT40 Tdp1-/- hTDP1 cells, no CPT, ATP luminescence, 48 h. Potency, µM (titrated, usually from 46.2 µM), most hits filed as inhibitors. 420,000 tested, 15% active; further: nearly all actives have a fitted effect of over 55% in size
#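 Camptothecin absent (DMSO only). Human TDP1-complemented DT40 knockout cells, 400 cells/well, 37 °C for minimum 48 hr; ATP measured via CellTiter-Glo, 30 min dark incubation, luminescence.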
# IL-1B inflam inh: inflammasome signaling inhibition, IL-1 beta readout; activity change, % at 57.5 µM; AID 743279; 360,000 tested, 4.7% active; THP-1 LPS/ATP IL-1B secretion, AlphaLISA, 16 h; stronger effect = lower value; in the data active means activity change below about -50%; inconclusive means mostly about -30% to -49%
#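 THP-1 cells pretreated 1 hr with compounds (up to 57.5 uM final), then stimulated with LPS (250 ng/mL final) plus ATP (1.25 mM final); secreted IL-1B measured by AlphaLISA after 16 hr, decreased signal indicating inhibition.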
# ELG1 DNA repair: ELG1-dependent DNA repair inhibition; HEK293T ELG1-luciferase reporter, luminescence, 16 h; DNA damage induced by 5-fluorouridine; Potency, µM (titrated, usually from 46.1 µM), most hits filed as inhibitors; 330,000 tested, 2.3% active; further: nearly all actives have a fitted effect of over 55% in size
#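 In this reporter screen, reduction of luminescence relative to DMSO vehicle indicated activity. Compounds and 5-fluorouridine were added together to 2,000 cells per well, incubated for 16 hr at 37 °C, then developed with ONE-Glo.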
# HT1080 IDH1KD tx: HT-1080 IDH1 knockdown cell toxicity (counter line); 360,000 tested, 2% active; Potency, µM (doses to about 46.1 µM), most hits filed as cytotoxic; HT-1080 IDH1 knockdown viability, ATP luminescence, 48 h
#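 Knockdown cells (IDH1KD HT-1080) received compounds 2 h after plating at 750 cells/well and were kept 48 h at 37 °C in 5% FBS RPMI. A CellTiter-Glo luminescence read gave % activity for curve fitting.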
# Numbers stand for hits; – = inactive; ? = inconclusive; · = not tested or not shown; [ ] = dose if it differs, or a comment. Hits are enriched below; roughly 19% of the tested compounds scored in any of these assays. Unless noted, the call rests on the fitted dose curve; in most records, active means well fitted curve in the direction sought with a large enough effect; inconclusive means small, poorly fitted or top-dose-only effect, or another doubt; inactive means no such curve, though single readings can be large; an effect the other way counts as inactive or inconclusive.
SMILES,HT1080NT lethal,TDP1 cell CPT,DT40 TDP1 no CPT,IL-1B inflam inh,ELG1 DNA repair,HT1080 IDH1KD tx
Oc1ccc(Cl)c(CN2CCN(c3ncc(Cc4ccccc4)cn3)CC2)c1,?,?,18.4µM,–,·,?
CC(O)CNc1ccc(-c2n[nH]c(=O)c3ccccc23)cc1[N+](=O)[O-] (stereo unspecified),–,?,?,–,–,–
COc1ccc(-n2c(SC)nc3sc4c(c3c2=O)CCN(C)C4)cc1,–,?,12µM,–,–,–
Cc1nn(C)c(Oc2cccc(Cl)c2)c1C#N,–,?,23µM,–,–,–
O=c1nc(/C=C/c2cccn2-c2ccc([N+](=O)[O-])cc2)cc(C(F)(F)F)[nH]1,–,–,–,–,–,–
CCOc1ccccc1NC(=O)c1ccc(F)c(S(=O)(=O)NCc2ccc3c(c2)OCO3)c1,·,–,?,·,·,·
COc1ccc(C(=O)Nc2nc(-c3ccc([N+](=O)[O-])cc3)c(-c3ccc(OC)cc3)s2)cc1,–,?,10µM,–,–,–
Cc1ccsc1/C=N/NC(=O)c1cc(-c2ccncc2)nc2ccccc12,?,0.581µM,0.581µM,–,?,0.92µM
CC1(C(=O)NCc2ccccc2Br)CCN1C(=O)C1(c2ccc(Cl)cc2)CC1 (stereo unspecified),–,?,?,–,·,–
O=C(Cn1ncc2c(Cl)cccc21)NCc1cccc(Br)c1,·,?,–,·,·,·
CCC(C)N(C(=O)COC(=O)c1ccc(N)c([N+](=O)[O-])c1)C1CCS(=O)(=O)C1 (stereo unspecified),–,–,–,–,·,–
COc1cccc(CN(CCC(C)C)S(=O)(=O)c2cc(Br)ccc2Br)c1,–,18µM,16µM,–,·,–
CCCc1nnc(SCc2ccc(OC)cc2)n1N,–,26µM,18µM,–,–,–
Cc1cccc(N2CCN(C(=O)c3cn(CC(C)C)c(=O)c4c3c3ccccc3n4C)CC2)c1C,·,8.2µM,5.2µM,·,·,·
O=[N+]([O-])c1cccc(S(=O)(=O)NCCCn2ccnc2)c1,?,–,–,–,–,–
OCc1ccccc1-c1cnc2cccnn12,?,–,–,–,·,?
Cc1nnc(SCC(=O)Nc2ncc3c(n2)CC(c2ccccc2)CC3=O)s1 (stereo unspecified),–,?,–,–,–,–
O=C(Nc1ccc(C(F)(F)F)cc1)C1CCCN1S(=O)(=O)c1cccc2cccnc12 (stereo unspecified),?,?,23µM,–,21µM,?
Cc1c(Cc2ccccc2)c(NCCN(C)C)n2c(nc3ccccc32)c1C#N,–,–,?,-70.9,?,–
O=C(CSc1nc(-c2ccco2)cc(C(F)(F)F)n1)NCCc1ccccc1,–,?,?,–,–,–
O=C1/C(=C/c2ccccc2)Nc2ccccc21,–,–,–,?,–,–
CC1(C)COC(Cc2ccccc2)=N1,–,–,–,–,·,–
CCN1CCN(c2cc(C)c3cc(NC(=O)c4cccc(Cl)c4)ccc3n2)CC1,·,14.6µM,6.51µM,·,·,·
CCC(c1nnnn1-c1ccc(OC)cc1)N1CCN(C/C=C/c2ccccc2)CC1 (stereo unspecified),–,21µM,?,?,·,–
O=C(Cc1cccs1)N1CCN=C1SCc1ccc(Br)cc1,–,?,?,-101.5,?,–
SMILES,HT1080NT lethal,TDP1 cell CPT,DT40 TDP1 no CPT,IL-1B inflam inh,ELG1 DNA repair,HT1080 IDH1KD tx
Cc1ccc2occ(/C=N/NC(=O)c3ccncc3)c(=O)c2c1,–,–,–,–,?,–
CC(=O)c1cccc(NC(=O)COc2ccccc2C(=O)c2cc(C#N)c(=O)n(C3CCCCC3)c2)c1,–,?,11.6µM,–,10.3µM,–
N#CCc1c(C#N)c(N)nc(N2CCN(Cc3ccc4c(c3)OCO4)CC2)c1C#N,–,?,12µM,–,18µM,–
Cc1cn(C2CCCCC2)c(=O)[nH]c1=O,–,–,–,–,·,–
CCOC(=O)c1ccc(N(CCC2CO2)S(=O)(=O)c2ccc(C)cc2)cc1 (stereo unspecified),–,?,?,–,·,–
COc1cc(C(CC(=O)N2CCCC2)c2c(OC)cc(OC)c3ccc(=O)oc23)cc(OC)c1OC (stereo unspecified),–,–,–,–,–,–
COC(=O)N1CCC2(CCCN(c3ncccn3)C2)CC1,·,–,–,·,·,·
COc1ccc(NC(=O)/C(C#N)=C\c2ccc(-c3cccc(C(=O)O)c3C)o2)cc1,–,?,4.61µM,–,–,–
Cc1ccccc1S(=O)(=O)NC(=O)C1(C)CCN1C(=O)Cc1cc(F)ccc1F (stereo unspecified),–,–,–,–,·,–
O=C(COC(=O)/C=C/c1ccc(F)cc1)Nc1nnc(-c2ccccc2)o1,–,–,–,–,–,–
O=C(Nc1ccc(N2CCOCC2)cc1)c1cccc(S(=O)(=O)N2CCCCC2)c1,?,14.6µM,14.6µM,–,16.4µM,–
CCOc1ccc(-n2c(=O)c3c(C)c(C(=O)N(C)C)sc3n(CC(=O)Nc3c(C)cc(C)cc3C)c2=O)cc1,·,–,–,·,·,·
O=C(/C=C/c1cccc(O)c1)c1ccc(N2CCOCC2)cc1,–,?,14.6µM,-94.5,?,–
CC1CC1C(=O)OCC(=O)Nc1ccc(S(=O)(=O)N2CCOCC2)cc1 (stereo unspecified),–,–,–,–,–,–
CN(C)C(=O)c1cccc(-c2cnc3c(NC=O)cc(-c4ccccc4F)cn23)c1,–,?,18µM,–,·,–
Cc1ccc(NC(=O)Cn2nc(-c3ccccc3)nc(Cc3ccccc3)c2=O)cc1,·,–,–,·,·,·
OC1CCN(Cc2cn(Cc3ccccc3)nc2-c2cc3ccccc3o2)CC1,–,–,–,?,–,–
CC(=O)c1ccc(N2CCN(S(=O)(=O)c3ccc4[nH]c5c(c4c3)CCCC5)CC2)cc1,·,?,26µM,·,·,·
COc1cc2c(cc1NC(=O)CN(C)Cc1nc3ccccc3c(=O)[nH]1)oc1ccccc12,–,18.4µM,23.1µM,–,?,–
Cc1ccccc1CS(=O)(=O)c1cn(CC(=O)N2CCC(C)CC2)c2ccccc12,–,–,13µM,–,?,–
COc1cccc(CN2CCNC(=O)C2CC(=O)N(C)Cc2cnccn2)c1OC (stereo unspecified),–,–,–,–,–,–
CC(=O)Nc1ccc(-c2csc(NNC(=O)c3ccccc3)n2)cc1,–,12µM,1.3µM,?,–,–
